Compound activity: PubChem, National Center for Advancing Translational Sciences (NCATS)
TDP1 cell noCPT: qHTS for Inhibitors of human tyrosyl-DNA phosphodiesterase 1 (TDP1): qHTS in cells in absence of CPT. actives 15% (n = 420,000). DT40 Tdp1-/- hTDP1 cells, no CPT, ATP luminescence, 48 h. Potency, µM (highest dose often 46.2 µM), inactives show at the highest dose activity change, negative = growth inhibition, hits mostly inhibitors; note: nearly all actives have a fitted effect of over 55% in size
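Compound effects on proliferation are scored in DT40 Tdp1-/-;hTDP1 cells in the absence of CPT. ATP levels (CellTiter-Glo luminescence) are recorded after a ≥48 hr, 37 °C incubation.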
PLK1 PBD block: qHTS for Inhibitors of PLK1-PDB (polo-like kinase 1 - polo-box domain): Primary Screen; Serine/threonine-protein kinase PLK1 (Homo sapiens), P53350; Plk1 PBD binding of FITC phosphopeptide, fluorescence polarization; Potency, µM, without a hit: max response, negative = inhibition, actives largely listed as inhibitors; actives 2.8% (n = 360,000); note: series mostly up to about 57 µM; nearly all actives have a fitted effect of over 65% in size
GCN5L2 inh: qHTS Assay for Inhibitors of GCN5L2; Histone acetyltransferase KAT2A (Homo sapiens), Q92830; GCN5L2 HAT assay, ThioGlo1 CoA-SH fluorescence; Potency, µM (titrated, usually from 58.9 µM), without a hit: at the top dose activity change, negative = inhibition, hits mostly inhibitors; actives 0.21% (n = 390,000); AID 504327, 2011
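Compounds, pin-transferred from DMSO stocks, meet 20nM GCN5L2 for 15 min before the reaction begins with H3(1-25) peptide (75uM) and acetyl-CoA (70uM). Thiol-reactive ThioGlo1 reports CoA release over 20 min at room temperature.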
TDP1 cell CPT: qHTS for Inhibitors of human tyrosyl-DNA phosphodiesterase 1 (TDP1): qHTS in cells in presence of CPT; chicken DT40 Tdp1-/-;hTDP1 cells + 20 nM CPT, ATP luminescence, 48 h; Potency, µM (doses to about 46.2 µM), for the others: at the highest dose activity change, negative = growth inhibition, usual class: inhibitors; actives 12% (n = 420,000); note: nearly all actives have a fitted effect of over 55% in size
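Chicken DT40 Tdp1-/- cells stably complemented with human TDP1 were seeded at 400 cells/well in medium containing 20 nM camptothecin, exposed to pin-transferred compounds, and grown at 37 °C for at least 48 hr. Viability was read as ATP luminescence.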
VDR inhibitor: Inhibitors of the vitamin D receptor (VDR): qHTS; Vitamin D3 receptor (Homo sapiens), P11473; VDR-SRC2-3 peptide fluorescence polarization, 2 h; Potency, µM, for inactives: max response, negative = inhibition, most hits filed as inhibitors; actives 0.93% (n = 400,000)
Target sequence (P11473 whole entry, looked up): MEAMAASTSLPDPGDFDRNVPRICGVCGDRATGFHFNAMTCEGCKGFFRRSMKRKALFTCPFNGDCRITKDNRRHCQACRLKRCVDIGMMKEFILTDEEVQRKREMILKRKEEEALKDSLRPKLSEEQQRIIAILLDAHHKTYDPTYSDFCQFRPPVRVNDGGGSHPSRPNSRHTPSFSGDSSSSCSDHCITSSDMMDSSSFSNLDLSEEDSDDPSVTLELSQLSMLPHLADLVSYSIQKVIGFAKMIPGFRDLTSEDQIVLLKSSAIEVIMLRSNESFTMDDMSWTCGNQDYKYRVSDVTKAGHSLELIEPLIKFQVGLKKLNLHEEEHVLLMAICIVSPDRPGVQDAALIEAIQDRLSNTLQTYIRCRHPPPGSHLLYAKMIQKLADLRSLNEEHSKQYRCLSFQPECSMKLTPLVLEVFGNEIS
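After 23 nl compound addition and a short centrifugation, plates sat for 2 hours at ambient temperature; polarization of fluorescence then indicated loss of VDR binding to peptide SRC2-3.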
TDP1 block: qHTS Assay for Inhibitors of Tyrosyl-DNA Phosphodiesterase (TDP1); Tyrosyl-DNA phosphodiesterase 1 (Homo sapiens), Q9NUW8; recombinant TDP1, AlphaScreen DNA substrate cleavage; Potency, µM (top dose mostly 130 µM), for the others: at the top dose activity change, negative = inhibition, usual class: inhibitors; actives 0.28% (n = 350,000); note: nearly all actives have a fitted effect of over 40% in size
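Recombinant human Tdp1 (E. coli-expressed, 1 nM final) preincubated with compounds 15 min at room temperature, then 5'-biotin/3'-phosphotyrosine-FITC DNA substrate (15 nM final) added for 5 min. AlphaScreen beads (10 ug/ml final) added 10 min; cleavage lowers signal.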
Starred values were filed as active, the others as inactive; ? = inconclusive; / = not tested or not shown; [ ] = dose if it differs, or a comment. Only some compounds are listed: those with a hit (about 18% of all), similar ones and a draw of the others. Calls come from the whole dose curve; as a rule, active = well fitted curve in the direction sought with a large enough effect; inconclusive = small, poorly fitted or top-dose-only effect, or another doubt; inactive = no such curve, though single readings can be large; an effect the other way counts as inactive or inconclusive. % is set by controls: 0 for no effect and ±100 for the full control effect; potency is the fitted concentration of half-maximal effect.

SMILES | TDP1 cell noCPT | PLK1 PBD block | GCN5L2 inh | TDP1 cell CPT | VDR inhibitor | TDP1 block
COc1cccc(NC(=O)c2sc3nc(C)c(C(=O)Nc4ccc(C)cc4C)c(-c4ccccc4Cl)c3c2N)c1 | ? | / | ? | -24% | -9% | 0%
COCCn1c(SCC(=O)c2ccc(C)cc2C)nc2cc(C(=O)NC3CCCC3)ccc2c1=O | -18% | / | -15% | 4% | 14% | 5%
COc1nc(C#N)nc(N2CCCCC2)n1 | 20µM* | / | / | ? | -18% | 0%
Cc1nc2sc3c(c2c2nnc(SCC(=O)NCc4ccco4)n12)CCCC3 | ? | -7% | -19% | -25% | 11% | 6%
CCOC(=O)c1sc(NC(=O)CN2C(=O)NC3(CC(C)CC(C)(C)C3)C2=O)c(C(=O)OCC)c1C (stereo unspecified) | 10µM* | 6% | -4% | 9.2µM* | -12% | -2%
CCc1nnc(NC(=O)CSc2nc3[nH]c(=O)cc(O)c3s2)s1 | 6.5µM* | -26% | -1% | 6.5µM* | -18% | -2%
O=C(O)c1ccc(S(=O)(=O)N[C@H](Cc2c[nH]c3ccccc23)C(=O)O)cc1 | / | / | -5% | / | / | 4%
O=C(O)CNc1nc(-c2ccccc2)nc2ccccc12 | -15% | -12% | -15% | -7% | 17% | 4%
Cc1ccccc1NC(=O)CSc1nc2nccnc2c(=O)n1CCc1c[nH]c2ccccc12 | 12µM* | / | 2% | 23µM* | -1% | 3%
O=C(NCCCCCCNC(=O)c1ccc(Br)s1)c1ccc(Br)s1 | -14% | -4% | -7% | -28% | 5% | -2%
Cc1nn(C)cc1C(C)NC(=O)c1cc(COc2ccc(F)c(F)c2)on1 (stereo unspecified) | ? | -4% | -6% | ? | -5% | 4%
COc1ccc2[nH]cc(CCNc3ncnc4ccc(-c5ccccc5C#N)cc34)c2c1 | 18µM* | / | -11% | ? | -6% | 12%[56.1 µM]
COC/C=C/C1=CC(=O)C[C@H](c2ccc3c(c2)OCO3)C1 | 18µM* | -5% | -28% | ? | -4% | 3%
CCCCOc1ccccc1C1CC(=O)Nc2ccc3ccccc3c21 (stereo unspecified) | 6.5µM* | / | -19% | 12µM* | -11% | 5%
CCCCNC(=O)CSc1nc2ccccc2nc1Cc1ccc(C)cc1 | -12% | / | -12% | -7% | 2% | 0%
C[C@H](NC(=O)c1nc[nH]c1C(=O)N1CCN(c2ccccc2)CC1)C(=O)OCc1ccccc1 | ? | -12% | -24% | 18µM* | -11% | /
CC(=O)c1ccc(N2CCN(S(=O)(=O)c3cccc4nsnc34)CC2)cc1 | ? | 27µM* | -3% | ? | -6% | -10%
O=C(c1ccc(N2CN(C(=O)c3ccco3)c3nc4ccccc4nc32)cc1)N1CCOCC1 | 23µM* | 0% | -8% | 13µM* | 3% | 3%
COc1cccc(-c2cncnc2NCc2cnc(C)cn2)c1 | 3.7µM* | / | -1% | 4.6µM* | -9% | /
CSCCOC(=O)C1=C(C)NC(=O)NC1c1ccc2c(c1)OCO2 (stereo unspecified) | 21% | 3% | -15% | 0% | -8% | /
C(=C\c1ccnc2ccccc12)/c1ccnc2ccccc12 | 18µM* | / | / | ? | / | /
